This is part of a sample that, as a whole, favours compounds with a hit. Of some 83,000 tested, about 20% had one in any assay.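 For each line, cells grew in 96-well plates with the test compound present at a single concentration for 48 hours.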 Active and inactive are the calls of the source. How the source made its calls: active means growth percent below 10; inactive means the rest.

This assay deals with CCRF-CEM leukemia. Kind of assay: NCI-60 one-dose screen, 48 h (100 = growth as untreated, 0 = no growth, -100 = all killed). As to conditions: 10 µM unless noted.
Take `COc1ccc(N2CCN(C3=C(Cl)C(=O)C(C)=C(C)C3=O)CC2)cc1`: the growth is 26.1% (inactive).
Turning to `C=C(C=O)[C@@H]1CC[C@]2(C)[C@H](C(=O)C=C3[C@H]4C[C@](C)(C(=O)OC)CC[C@]4(C)CC[C@]32C)[C@@]1(C)CCC#N`, the growth was 10.2% (inactive).
With `CCOc1ccc(C(=O)Nc2ncc(Cc3ccc(F)cc3)s2)cc1` the figure was 17.3% (inactive); with `Cc1ccc(-c2cc3nc(C(Cl)Cl)nc(-c4cccs4)n3n2)cc1`, 104% (inactive); with `CCOC(=O)c1c(N)c(C#N)cn1-c1cc(OC)c(OC)c(OC)c1`, 107% (inactive).
On to `CC(=O)C1=C(C)NC(NNC(N)=S)=NC1c1ccccc1` (centres undefined), for which the growth is 95.5% (inactive).
Turning to `NS(=O)(=O)c1ccc(Nc2nc(N/N=C/c3ccccn3)nc(Nc3ccccc3)n2)cc1`, the growth is 5.99% (active).
As to `Oc1cccc2ccc(-c3nnc(SCc4ccc(O)c5ncccc45)o3)nc12`, the growth was 19.6% (inactive).
As to `O=C1CCCC2=C1C(c1c[nH]c3ccc(Br)cc13)Cc1cc(Br)ccc1N2` (centres undefined), the growth was 6.67% (active).
For the molecule `COC(=O)c1[nH]nc2c1C1(C(=O)N(C)c3ccccc31)C(C#N)=C(N)O2` (centres undefined), the growth was 109% (inactive).
In the case of `CC1=NC2=NC(=O)/C(=C3/N=C(C)C=C(c4ccccc4)N3N)NN2C(c2ccccc2)=C1`, the growth is 109% (inactive).
With `Nc1cc(-c2c[nH]c3ccc(Br)cc23)nc2cc(-c3c[nH]c4ccc(Br)cc34)nn12` the figure was 7.39% (active); with `O=S(=O)(NCCNc1nccc(-n2cnc3ccccc32)n1)c1ccc(Cl)cc1`, 103% (inactive).
With `COc1ccc(Cn2cc3c(c2-c2cc(OC)c(OC)c(OC)c2)CCc2c(CN4CCOCC4)noc2-3)cc1` the figure was 16.3% (inactive).

The values are drawn from PubChem BioAssay (NCI).
